Measurements as given in PubChem BioAssay (NCI).
Several values for one entry are separate records, joined by “and”; a condition that tells them apart may be missing. Equal entries are not always repeated. The panel holds about 83,000 compounds, 20% with a hit somewhere; the sample as a whole holds those more often.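 Treatment: one concentration, 48 hours, 96-well format. Scoring: percent growth, with anything below 10 considered active.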 A number with no mark means an inactive call. Activity calls are given as the source filed them.

What follows are molecules tested on MDA-MB-468 breast (assay: NCI-60 one-dose screen, 48 h (100 = growth as untreated, 0 = no growth, -100 = all killed)). Conditions: 10 µM unless noted.

| SMILES | growth |
| --- | --- |
| COc1cc2c3c(n(C4CCN(C)CC4)c(=O)c2cc1OC)-c1cc2c(cc1C3=O)OCO2 | 31.6% |
| O=C(Nc1ccccc1O)c1ccc(-c2ccc(Cl)cc2Cl)o1 | 80.8% |
| CC(C)c1ccc2c(c1)CCC1C2CCCC1(C)NCc1ccccc1 (stereo not given) | -44.5% (active) |
| COc1ccc(/C=C/C(=O)Nc2ncnc3nc[nH]c23)cc1 | 95.3% |
| c1cncc(CNc2ccccc2-c2nnc(Nc3ccc4c(c3)OCO4)o2)c1 | -1.51% (active) |
| O=C1OC(c2ccc(Cl)c(Cl)c2)=C/C1=C/c1cccc([N+](=O)[O-])c1 | 92.3% |
| C[C@]12O[C@H]1[C@H](O)c1c(cc(O)c3c1C(=O)c1cccc(O)c1-3)C2=O | 83.3% |
| O=C(CCCCCCN1CC(=O)N2[C@@H](c3cccs3)c3[nH]c4ccccc4c3C[C@H]2C1=O)NO | 41.6% |
| Oc1[nH]c2ccccc2c1/C=c1/cc2c(c(-c3ccc(C(F)(F)F)cc3)n1)=Nc1ccccc1-2 | 21.6% |
| Nc1c(C(=O)Nc2cccc(C(F)(F)F)c2)sc2nc3c(cc12)CCCCCC3 | -24.9% (active) |
| Cc1ccc(Nc2nc(NCCO)c3ccccc3n2)cc1C | 32.9% |
| O=C(O)C1C2CC3C(OC(=O)C31)C2Br (stereo not given) | 93.2% and 72.3% |
| CC(C)(C)c1ccc(S(=O)(=O)N[C@H]2CC[C@H]3[C@@H]4CCc5cc(O)ccc5[C@H]4CC[C@]23C)cc1 | 57.8% |
| Nc1nc(N)c(N=Nc2ccccc2)c(-c2ccccc2)n1 | 8.67% (active) |
| C[C@H](c1nc2ccc(C#N)cc2[nH]1)[C@H]1CC[C@H]2[C@@H]3CCC4=CC(=O)CC[C@]4(C)[C@H]3CC[C@]12C | 15.6% |
| CC(=O)c1nc2ccccc2n1CCN1CCN(C)CC1 | -20.2% (active) |
| COc1ccc(-c2nn(-c3ccc(NC(=O)c4ccc(Cl)c(Cl)c4)cc3)cc2-c2ccncc2)cc1Cl | 47% |
| O=C1c2c(c3c4cccc(F)c4[nH]c3c3ccc4ccccc4c23)C(=O)N1O | 54.3% |
| O=S(=O)(CCN1CCOCC1)Nc1cc(-c2ccc3ncnc(Nc4ccc(F)c(Cl)c4)c3c2)cnc1Cl | -34.4% (active) |
| COc1ccccc1-n1cnc(N)c1C(=O)c1cc(OC)c(OC)c(OC)c1 | 39.3% |

| SMILES | growth |
| --- | --- |
| N#C/C(=C\c1cccc(C#N)c1)c1ccccc1 | 106% |
| COC(=O)[C@H](C)NC(=O)[C@@H]1CCCN1C(=O)CNC(=O)[C@H](C)N | 98.7% |
| O=c1cc(CSc2nnc(-c3ccccc3)n2-c2ccc(F)cc2)c2ccc3ccccc3c2o1 | 93.2% |
| CSc1nc(N)c2[nH]c(-c3cc4ccccc4[nH]c3=O)nc2n1 | 1.87% (active) |
| CCOC(=O)Nc1nc2ccccc2[nH]1 | 99.4% and 26.8% |
| O=C(C[n+]1ccccc1)c1ccc2ccccc2c1 | 88.1% |
| CN(C)C(=O)OCc1ccc2c(Cl)cc(Cl)c(O)c2n1 | 27% |
| O=C(Nc1cc([N+](=O)[O-])c2[nH]c(=O)c3ccccc3c2c1)C(F)(F)F | -15.2% (active) |
| O=C(/C=C/c1ccccc1)c1ccc(-n2cc(CN3CCN(c4cc5c(cc4F)c(=O)c(C(=O)O)cn5C4CC4)CC3)nn2)cc1 | 66% |
| CCOC(=O)c1c2c(n3cccc(F)c13)C(=O)c1ncccc1C2=O | 39.6% |
| Nc1nc(N)c2c(ccc3nccc32)[nH]1 | 34.9% |
| CCN(CC)CCOc1ccc(/C(=C(\C)c2ccc(Cl)cc2)c2ccc(Cl)cc2)cc1 | 70.6% |
| N=C(N)c1ccc(-c2ccc(-c3ccco3)o2)cc1 | 22.9% |
| Cc1ccc(N=Nc2c(N)nc(N)[nH]c2=O)cc1C | 84.5% |
| CCn1cc(C(=O)O)c(=O)c2cc(F)c(N3CCN(S(=O)(=O)c4ccc(OC)c(OC)c4)CC3)cc21 | 100% |
| CC(=O)O[C@@H]1C[C@]2(C)[C@H]3[C@H](O)C[C@@H]4C5=CC(C)(C)CC[C@]5(C)CC[C@@]4(C)[C@]3(C)CC[C@H]2C(C)(C)[C@H]1O | 116% |
| O=c1cc(-c2ccccc2)[nH]c2ncc(-c3ccc(F)cc3)n12 | 83% |
| CCOC(=O)C1=C(C)N2C(=NC3=C(CCCC/C3=C\c3cc(OC)c(OC)c(OC)c3)C2c2cc(OC)c(OC)c(OC)c2)S1 (stereo not given) | 25.2% |
| [2H]C([2H])([2H])Oc1cccc(/C=C/C(=O)/C=C(/C=C/c2cccc(OC([2H])([2H])[2H])c2OC([2H])([2H])[2H])OB(F)F)c1OC([2H])([2H])[2H] | 54.6% |
| CC1(O)CC(c2nc(-c3ccc4ccc(-c5ccccc5)nc4c3)c3c(N)nccn23)C1 (stereo not given) | 25% |
